# HP1b binding inh – blocks HP1-beta chromodomain binding to methylated histone tails; P83916; AlphaScreen HP1-beta / biotin-H3K9me3 peptide binding; Potency, µM (highest dose often 114 µM), without a hit: at the top dose activity change, negative = inhibition, most hits filed as inhibitors; 0.56% of 390,000 active; AID 540317; note: nearly all actives have a fitted effect of over 70% in size
# Target sequence (P83916 whole entry, looked up): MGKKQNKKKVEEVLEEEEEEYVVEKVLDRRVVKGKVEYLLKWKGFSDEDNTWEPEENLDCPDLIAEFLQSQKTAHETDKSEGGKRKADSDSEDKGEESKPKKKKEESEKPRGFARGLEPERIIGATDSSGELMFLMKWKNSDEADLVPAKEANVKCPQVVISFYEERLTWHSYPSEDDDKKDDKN
#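 AlphaScreen: HP1-beta (50 nM) preformed 30 min with biotin-H3(1-18)K9me3 peptide (50 nM) in PBS pH 7.4, 0.01% Tween-20. Compound added for 30 min at RT, then streptavidin donor/nickel chelate acceptor beads (10 ug/mL) for 30 min.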
# Sfp inh – inhibitors of Bacillus subtilis Sfp phosphopantetheinyl transferase. Q9F4F7. Biochemical Sfp PPTase activity, qHTS. Potency, µM, without a hit: largest response in the series, negative = inhibition, most hits filed as inhibitors. 3.5% of 310,000 active. AID 1490;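 note: the enzyme is Sfp with the accession as filed and its product quenches rhodamine fluorescence; 0% = enzyme reaction without inhibitor and -100% = no enzyme wells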
#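 Reaction rates are the 30-min fluorescence difference (ex 525, em 598 nm) in wells containing 15 nM Sfp, 5 uM rhodamine-CoA and 12.5 uM BHQ-2-YbbR at pH 7.6 with 10 mM MgCl2.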
# L3MBTL1 block – inhibitors of human L3MBTL1; AID 485360; Potency, µM (top dose mostly 57.1 µM), for inactives: at the top dose activity, negative = inhibition, hits mostly inhibitors; AlphaScreen L3MBTL1–H3K9me1 peptide binding; 0.66% of 230,000 active; note: % is set by controls: 0 for no effect and ±100 for the full control effect; nearly all actives have a fitted effect of over 60% in size
#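 Read-out is AlphaScreen signal from streptavidin donor and nickel chelate acceptor beads (10 ug/mL final each) bridging L3MBTL1 (50 nM) and biotinylated K9-monomethylated H3(1-15) peptide (75 nM), after 30 min compound exposure at room temperature.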
# G9a block – G9a (human) methyltransferase inhibition; AID 504332; 8.8% of 350,000 active; Potency, µM (top dose mostly 102 µM), for inactives: top-dose activity, negative = inhibition, usual class: inhibitors; Q96KQ7; G9a H3K9 monomethylation, AlphaScreen, 2 h; note: % is set by controls: 0 for no effect and ±100 for the full control effect; nearly all actives have a fitted effect of over 75% in size
# Target sequence (Q96KQ7 913-1193 limits assumed): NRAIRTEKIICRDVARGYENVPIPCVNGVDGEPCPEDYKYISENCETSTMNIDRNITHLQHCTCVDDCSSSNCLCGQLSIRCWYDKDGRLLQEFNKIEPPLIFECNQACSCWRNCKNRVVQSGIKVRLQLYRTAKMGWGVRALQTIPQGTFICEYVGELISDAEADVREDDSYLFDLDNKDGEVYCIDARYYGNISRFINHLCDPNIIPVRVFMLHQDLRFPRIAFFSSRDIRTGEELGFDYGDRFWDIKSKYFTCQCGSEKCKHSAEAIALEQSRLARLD
#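 G9a (20 nM) preincubated 15 min RT with compounds, then 500 nM biotinylated H3K9 peptide and 20 uM SAM added; 2 h RT reaction. Monomethyl-H3K9 product detected by AlphaScreen with anti-H3K9me1 antibody, streptavidin donor and anti-rabbit IgG acceptor beads.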
# JMJD2A Tudor inh – inhibitors of human JMJD2A Tudor domain; O75164; AlphaScreen JMJD2A-Tudor / H3K4me3 peptide binding; Potency, µM (titrated, usually from 114 µM), without a hit: top-dose activity change, negative = inhibition, most hits filed as inhibitors; 4.4% of 390,000 active; AID 504339; note: % is set by controls: 0 for no effect and ±100 for the full control effect; nearly all actives have a fitted effect of over 50% in size
# BAZ2B inh – blocks human BAZ2B; AlphaScreen BAZ2B-H3K14Ac peptide displacement; Potency, µM (series often up to 114 µM), for the others: at the top dose activity change, negative = inhibition, hits mostly inhibitors; 4.4% of 360,000 active; AID 504333; note: % is set by controls: 0 for no effect and ±100 for the full control effect; nearly all actives have a fitted effect of over 60% in size
#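 AlphaScreen displacement: compounds (up to 110uM) incubated 30 min at room temperature with a preformed 50 nM BAZ2B/50 nM biotinylated H3K14Ac peptide complex in PBS pH 7.4 with Tween-20. Donor and acceptor beads at 10 ug/mL final added, 20 min light-protected before reading.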
# Starred values were filed as active, the others as inactive; ? = inconclusive; . = not tested or not shown; ! = not confirmed by another sample; [ ] = dose if it differs, or a comment. Shown are actives, neighbours in structure and some others; about 12% of the full set was active somewhere. Calls come from the whole dose curve; as a rule, active = well fitted curve in the direction sought with a large enough effect; inconclusive = small, poorly fitted or top-dose-only effect, or another doubt; inactive = no such curve, though single readings can be large; an effect the other way counts as inactive or inconclusive. Potency is the fitted concentration of half-maximal effect.
SMILES,HP1b binding inh,Sfp inh,L3MBTL1 block,G9a block,JMJD2A Tudor inh,BAZ2B inh
COc1cc(CN2CCN(CCCc3ccccc3)C(CCO)C2)cc(OC)c1O (configuration not stated),23%,-5%,0%,40µM*,-9%,4%
O=C(NCCc1ccccc1)c1ccc(-c2ccccc2Cl)o1,9%,6%,20%,45µM*,25%,-14%
COc1cc(C2SCCS2)cc(Br)c1Oc1ncccc1[N+](=O)[O-],?,10%,-2%,10µM*,?,?
O=C(CSc1ncc(C(=O)O)n1-c1ccc(F)cc1)NCc1ccc2c(c1)OCO2,23%,-3%,-26%,45µM*,-7%,10%
COc1ccc(Cc2nnc(SCc3ccc([N+](=O)[O-])cc3)o2)cc1,?,5%,1%,-7%,-35%,?
COc1ccccc1NC(=O)c1ccc(NC(=O)COC(=O)C2(C)CC2(Cl)Cl)cc1 (configuration not stated),3%,14%,-3%,-4%[59 µM],79µM*,-7%
O=C(/C(=C/O)N=Nc1ccc(Cl)cc1)c1ccncc1,-50%,-1%,-12%,17%[0.501 µM],?,32µM*
O=[N+]([O-])c1cccc(S(=O)(=O)N2CCN(c3nc(-c4cccs4)nc4ccccc34)CC2)c1,9%,.,.,.,-33%,.
COCCn1nnnc1C(CC(C)C)N1CCN(C(=O)c2ccco2)CC1 (configuration not stated),-13%,10%,4%,40µM*,15%[11.4 µM],79µM*
COc1ccc(C(C)(C)C)cc1NC(=O)CN1C(=O)C(=O)N(Cc2ccco2)C1=O,4%,.,-5%,-17%[12.7 µM],-19%,-9%
Cc1cc(/C=N/NC(N)=S)c(C)n1-c1cccc(Cl)c1,?,-3%,-14%,45µM*,?,?
Cc1nn(-c2ccccc2)c2c1C(c1c(C)[nH]c(C#N)c1C)C(C#N)=C(N)O2 (configuration not stated),-2%,11%,-9%,-6%[12.7 µM],?,?
Cn1cccc1C(=O)N1CCC2(CCN(Cc3ccc(C#N)cc3)CC2)CC1,.,14%,.,-3%[12.7 µM],.,.
COc1cc(Nc2nc3c(S(=O)(=O)c4cccc(Cl)c4)nnn3c3ccsc23)cc(OC)c1,43%,.,.,22%[59 µM],2%,-16%
CCOC(=O)Cc1csc(NC(=O)Nc2ccc(OC(F)(F)F)cc2)n1,7%,8%,5%,.,-6%,3%
CCOc1ccccc1CN1CCN(Cc2c[nH]c3ccccc23)CC1CCO (configuration not stated),34%,20%,-6%,-1%,-23%,-4%
CCc1ccc(C2NC(c3ccc(CC)cc3)C([N+](=O)[O-])C(C)(C)C2[N+](=O)[O-])cc1 (configuration not stated),15%,7%,-11%,-9%[59 µM],-22%,1%
CC(C)OC(=O)C(C(=O)C(F)(F)F)c1cc(NS(=O)(=O)c2ccc3c4c(cccc24)C(=O)N3)ccc1O (configuration not stated),-3%,.,.,?,-35%,-27%
COCCOC(=O)C(CC(=O)O)NCc1ccco1 (configuration not stated),-8%,?,14%,.,?,-7%
O=C(CCCCCNC(=S)Nc1ccc(Cl)cc1)C[N+](=O)[O-],?,-6%,-4%,?,-15%,-16%
CCN1CCCC1CNCC(O)COc1ccc(C(C)(C)C)cc1C (configuration not stated),7%,-35%,34%,?,1.6µM*,?
Nc1nc(C2C(=O)CCCC2=O)cs1,5%,56µM*,-15%,-2%[12.7 µM],10µM*,45µM*
CCN(CC)c1ccc(C(=S)NC2CCCCC2)cc1,32µM*,32µM*,-19%,-147%[59 µM],?,22µM*
COc1ccccc1CC(=O)N1CCN(c2ccccn2)CC1,16%,-6%,9%,4%[59 µM],-7%,6%
Cc1noc(C)c1C(=O)N1CCC2(CC1)CN(c1cccc(-c3ccccc3)c1)C2,.,-4%,.,-4%[12.7 µM],.,.
SMILES,HP1b binding inh,Sfp inh,L3MBTL1 block,G9a block,JMJD2A Tudor inh,BAZ2B inh
c1ccc(NNC2=NCCS2)cc1,?,?,.,50µM*,4µM*,-14%
Cc1ccc(NC(=O)C(C)S)cc1 (configuration not stated),48%,40µM*,.,19%,-3%,3%
Cc1cc2oc(=O)cc(CSc3nnc(-c4cccs4)o3)c2cc1C(C)C,-7%,-9%,-12%,35µM*,89µM*,-8%
Cc1ccc(CSc2nc3ccccc3c(=O)n2CCCC(=O)NCc2ccco2)cc1,9%,25µM*,4%,20%[59 µM],-6%,-1%
O=C(NN1CCOCC1)c1ccc([N+](=O)[O-])cc1,48%,7%,2%,-9%[59 µM],-6%,2%
Cc1cc(-n2c(C)nc3ccccc3c2=O)ccc1NC(=O)c1ccc([N+](=O)[O-])cc1,21%,.,.,-10%[59 µM],-12%,-9%
Cc1ccc(NS(=O)(=O)c2cc(NC(=O)c3ccc4c(c3)NC(=O)CS4)ccc2C)c(C)c1,?,10µM*,-10%,7.9µM*,?,-24%
CCn1nnc(NC(=S)NC(=O)c2ccc(-c3cccc(Cl)c3)o2)n1,?,50µM*,-5%,?,-41%,-31%
Cc1cc(C)c(NC(=O)C[C@H](CC(=O)O)c2cccc3ccccc23)c(C(=O)N2CCC3(CCCC3)CC2)c1,.,23%,.,1%[12.7 µM],.,.
O=C(CN1C(=O)CCSc2ccc(S(=O)(=O)N3CCCC3)cc21)Nc1cccc(F)c1,22%[57 µM],.,.,1%[59 µM],-10%,4%
COc1cc(/C=N/NC(=O)c2ccccn2)ccc1OC(=O)c1cccs1,14%,-6%,.,-8%[0.501 µM],-21%,-3%
O=C1C2C3c4ccccc4C(c4ccccc43)C2C(=O)N1Cc1ccco1 (configuration not stated),44%,45µM*,-1%,?,-19%,0%
O=C(COC(=O)c1cnc(Cl)c(Cl)c1)NCc1cccs1,-3%,19%,6%,25%[0.0925 µM],22µM*,4%
FC(F)Oc1ccc(/C=N/N2CCCCC2)c(OC(F)F)c1,.,-1%,-18%,56µM*,.,?
CO[C@H]1C[C@@H]2CC[C@@H](C)[C@@](O)(O2)C(=O)C(=O)N2CCCC[C@H]2C(=O)OC([C@H](C)C[C@@H]2CC[C@@H](O)[C@H](OC)C2)CC(=O)[C@H](C)/C=C(\C)[C@@H](O)[C@@H](OC)C(=O)[C@H](C)C[C@H](C)/C=C/C=C/C=C/1C (some centres not stated),.,-7%,.,25µM*!,.,.
CC(=O)Nc1ccc(S(=O)(=O)Nc2ccc(C(=O)NCC(=O)O)cc2)cc1,28%,-12%,10%,20µM*,0%,-15%
Cc1cc([N+](=O)[O-])nn1CC(=O)N/N=C/c1ccc(O)cc1O,50%,29%,.,10%,?,89µM*
COc1ccc2c(c1)Cc1sc(NC(C)=O)nc1-2,16%,20µM*,4%[11.4 µM],-27%[12.7 µM],-25%,-31%
CCOC(=O)c1c(C)c(-c2ccccc2)n(CC(=O)Nc2cc(C)cc(C)c2)c1C,25%,.,.,3%[59 µM],1%,2%
